Measured values from PubChem BioAssay AID1041 (National Center for Advancing Translational Sciences (NCATS), 2008).
Calls of active or inactive are those of the source.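 The calls were made as follows: active = compound lifting p16 RNA above DMSO-treated cells by a clear fold change, a shift of a few PCR cycles; inactive = the rest, including any drop in level.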

Assay: p16 Derepression/Induction Secondary Assay for qHTS Assay for Epigenetic Modulators
Conditions: H358 cells, p16 mRNA RT-qPCR, 72 h; active compounds read high
From the text: NIH Molecular Libraries Screening Centers Network [MLSCN] NIH Chemical Genomics Center [NCGC] MLSCN Grant: 1 X01 MH079860-01 Assay Provider: Elisabeth D. Martinez, University of Texas SW Medical Center NCGC Assay Overview: This secondary assay characterizes selected actives identified in the qHTS of the Locus Derepression (LDR) assay (PubChem AID 597). The LDR assay detects the derepression of a GFP reporter that is stably integrated in a region of the genome of murine c127i mammary cells that is presumably silenced. Compounds that cause derepression of the locus to express GFP are identified by enumerating GFP positive cells using a laser-scanning microplate cytometer. Selected LDR actives were assayed for the induction of p16 gene expression, a gene silenced by dense methylation of its promoter. Treatment of cells with DNA methyltransferase inhibitors like 5-azadeoxycytidine induce p16 gene expression. Compounds active in this assay may affect components involved in DNA methylation or gene transcription.
NCGC Assay Protocol Summary Exponentially growing H358 non-small cell lung cancer cells were treated daily with fresh media containing the indicated concentrations of compounds for 72 hr. Cellular RNA was extracted, quantified, DNAse treated and reverse transcribed. The resulting cDNA was amplified in TaqMan real time quantitative PCR assays (Applied Biosystems) containing validated primers specific for p16 (Hs00233365_m1). Reactions were performed on an ABI Prism 7900HT, with an initial 2 min preincubation at 50 C, followed by 10 min at 95 C and then 40 cycles of 95 C for 15 seconds and 60 C for 1 min. GAPDH and 18S ribosomal RNA were used as references. Gene expression was measured by fold-induction over control DMSO-treated samples (36-37 average cycle time). Increases corresponded to at least 2-3 cycle time differences over DMSO controls, which were in the measurable range. Decreases in expression were considered insignificant as measurement of the DMSO samples were at the low limit of detection. Reactions were run in triplicate and error bars represent standard deviations. For further details, see R.L. Johnson, W. Huang, A. Jadhav, C.P. Austin, J. Inglese, E.D. Martinez, A Quantitative High-Throughput Screen Identifies Potential Epigenetic Modulators of Gene Expression, Analytical Biochemistry (2007), doi: 10.1016/j.ab.2007.12.028
With `O=C(CSc1cccc2cccnc12)N1CCCC1` the fold change was 1 (inactive). In the case of `CN1CCN(Cc2cc(Cl)c3cccnc3c2O)CC1`, the fold change is reported as 1 (inactive). With `CCN1CSC(=S)N(CC)C1` the fold change was 1 (inactive). For `Nc1ncn([C@H]2C[C@H](O)[C@@H](CO)O2)c(=O)n1`, the fold change was 351 (active). With `O=Nc1ccc(O)c2ncccc12` the fold change was 2 (inactive). With `O=C(CSc1cccc2cccnc12)NCc1ccccc1` the fold change was 1 (inactive). With `CC(C)C(=O)NC(c1ccco1)c1cc([N+](=O)[O-])c2cccnc2c1O` (configuration not stated) the fold change was 2 (inactive). For `CN(C)C(=O)CSc1cccc2cccnc12`, the fold change was 0.4 (inactive). With `CC(/C=C/C(=O)NO)=C\[C@@H](C)C(=O)c1ccc(N(C)C)cc1` the fold change was 1 (inactive). In the case of `CC(C)C(=O)NC(c1ccco1)c1ccc2cccnc2c1O` (configuration not stated), the fold change is reported as 1 (inactive). For `CC(C)C(=O)NC(c1ccc(N(C)C)cc1)c1ccc2cccnc2c1O` (configuration not stated), the fold change was 0.4 (inactive). With `COc1ccc(C(NC(=O)C(C)C)c2ccc3cccnc3c2O)cc1` (configuration not stated) the fold change was 1 (inactive).
